Key:
[1] = system: Vero E6 infected with SARS-CoV-2; assay: morphology score (similarity to uninfected cells); higher = more like uninfected cells; details: 24 h
[2] = system: Vero E6 infected with SARS-CoV-2; assay: SARS-CoV-2 infection rate relative to infected DMSO; higher = more infection, active = 60 or less; details: 24 h

| SMILES | morphology score [1] | SARS-CoV-2 infection rate [2] |
| --- | --- | --- |
| CCCC1(CCC)CCC2(CCN(CCCN(CC)CC)C2)CC1 [atiprimod] (0.833333 µM) | 0.283 | 82.5% (inactive) |
| CCn1cc(C(=O)O)c(=O)c2cc(F)c(N3CCNC(C)C3)c(F)c21 (configuration not stated) [lomefloxacin] (10 µM) | 0.0917 | 96.5% (inactive) |
| CC1(C)CC[C@]2(NC(=O)C(C)(F)F)CC[C@]3(C)[C@H](C(=O)C=C4[C@@]5(C)C=C(C#N)C(=O)C(C)(C)[C@@H]5CC[C@]43C)[C@@H]2C1 [Omaveloxolone (RTA-408)] (10 µM) | -0.212 | 112% (inactive) |
| CN/C(=N\S(=O)(=O)c1ccc(Cl)cc1)N1C[C@H](c2ccccc2)C(c2ccc(Cl)cc2)=N1 (racemic) (10 µM) | -0.133 | 114% (inactive) |
| CC1=CC(=C(c2ccc(N)cc2)c2ccc(N)cc2)C=CC1=N [basic-fuchsin] (0.833333 µM) | 0.163 | 97.5% (inactive) |
| Cc1cc([C@@H](C)Nc2ccccc2C(=O)O)c2nc(N3CCOCC3)cc(=O)n2c1 (10 µM) | -0.0702 | 105% (inactive) |
| CSc1ccccc1Nc1nc(N2CCNCC2)nc2c(NCC3CC3)ncnc12 (0.833333 µM) | 0.166 | 101% (inactive) |
| Cn1cc(C2=C(c3ccc(Cl)cc3Cl)C(=O)NC2=O)c2ccccc21 (10 µM) | 0.00458 | 102% (inactive) |
| c1ccc(-c2ccc(C(c3ccccc3)n3ccnc3)cc2)cc1 (configuration not stated) [bifonazole] (10 µM) | 0.407 | 79% (inactive) |
| C/C(=C\c1ccc(C(=O)O)cc1)c1ccc2c(c1)C(C)(C)CCC2(C)C (10 µM) | -0.0726 | 102% (inactive) |
| O=[N+]([O-])O[C@@H]1CO[C@H]2[C@@H]1OC[C@@H]2O [isosorbide-mononitrate] (10 µM) | -0.103 | 110% (inactive) |
| N[C@@H](Cc1ccc(O)cc1)C(=O)NCC(=O)NCC(=O)O (10 µM) | -0.0946 | 114% (inactive) |
| CCC1(CC)C(=O)NC(=O)N(C)C1=O [metharbital] (10 µM) | 0.221 | 91.5% (inactive) |
| CC(C)n1nc(-c2cc3cc(O)ccc3[nH]2)c2c(N)ncnc21 (10 µM) | -0.0614 | 95.5% (inactive) |
| O=[N+]([O-])c1ncc[nH]1 [azomycin-(2-nitroimidazole)] (10 µM) | -0.138 | 105% (inactive) |
| CCN(CC)CCOc1ccc(Nc2ncc3cc(-c4c(Cl)cccc4Cl)c(=O)n(C)c3n2)cc1 (10 µM) | -0.126 | 123% (inactive) |
| CC(C)n1c(=O)n(C(=O)N[C@H]2C[C@H]3CC[C@@H](C2)N3C)c2ccccc21 (10 µM) | 0.0156 | 106% (inactive) |
| Oc1c(I)cc(I)c2cccnc12 [iodoquinol] (0.833333 µM) | 0.155 | 99.5% (inactive) |
| CC(=O)O[C@@H]1C[C@H]2C(C)(C)C(=O)C=C[C@]2(C)[C@H]2CC[C@@]3(C)[C@H](c4ccoc4)OC(=O)[C@H]4O[C@]43[C@@]21C [gedunin] (10 µM) | 0.145 | 106% (inactive) |
| Cc1ccc(-c2ncc(Cl)cc2-c2ccc(S(C)(=O)=O)cc2)cn1 [etoricoxib] (10 µM) | -0.139 | 114% (inactive) |
| Cc1cc(C)cc(C(=O)NOCCCCCC(=O)NO)c1 (10 µM) | -0.485 | 124% (inactive) |

| SMILES | morphology score [1] | SARS-CoV-2 infection rate [2] |
| --- | --- | --- |
| COc1cc2ncc(-c3ccccc3)nc2cc1OC [tyrphostin-AG-1296] (10 µM) | 0.195 | 108% (inactive) |
| C[C@@H]1COCCN1c1cc(C2([S@](C)(=N)=O)CC2)nc(-c2ccnc3[nH]ccc23)n1 (0.833333 µM) | 0.0164 | 90% (inactive) |
| CCCc1cc(C)[nH]c(=O)c1CNC(=O)c1cc(-c2ccc(N3CCN(C(C)C)CC3)nc2)cc2c1cnn2C(C)C (10 µM) | 0.0705 | 110% (inactive) |
| CNCCn1c(=O)c2cc(OC)c(OC)cc2c2cnc3cc4c(cc3c21)OCO4 (10 µM) | -0.381 | 118% (inactive) |
| O=C(NO)c1cnc(N2CCN(S(=O)(=O)c3ccc4ccccc4c3)CC2)nc1 (10 µM) | -0.145 | 115% (inactive) |
| CNC(=O)c1c(-c2ccc(F)cc2)oc2cc(N(CCO)S(C)(=O)=O)c(C3CC3)cc12 [nesbuvir] (10 µM) | 0.111 | 104% (inactive) |
| O=c1c(O[C@@H]2O[C@H](CO)[C@H](O)[C@H](O)[C@H]2O)c(-c2ccc(O)c(O)c2)oc2cc(O)cc(O)c12 [hyperin] (10 µM) | -0.0819 | 112% (inactive) |
| O=C1c2cccc3c2[C@H](CCC3)CN1[C@@H]1CN2CCC1CC2 [palonosetron] (10 µM) | 0.324 | 91.5% (inactive) |
| C=CCN1CC[C@]2(C)c3cc(O)ccc3C[C@H]1[C@H]2C (10 µM) | 0.112 | 102% (inactive) |
| C[C@]12CCC(=O)C=C1C=C[C@@H]1[C@@H]2CC[C@@]2(C)[C@H]1CC[C@@]21CCC(=O)O1 [canrenone] (10 µM) | 0.219 | 94% (inactive) |
| O=C1NN(C(=O)Nc2ccc(Br)cc2)[C@@H](c2ccccc2)[C@@H]1c1ccccc1 (10 µM) | -0.176 | 108% (inactive) |
| C[S+](C)CC[C@H](N)C(=O)O [cabagin] (10 µM) | 0.00749 | 109% (inactive) |
| CCCCC(=O)O[C@H]1CC[C@H]2[C@@H]3CCc4cc(O)ccc4[C@H]3CC[C@]12C (10 µM) | -0.00932 | 89% (inactive) |
| C#Cc1cccc(Nc2ncnc3cc(OCCOC)c(OCCO)cc23)c1 (10 µM) | -0.0889 | 116% (inactive) |
| Cn1cc(-c2ccc3c(c2)CCN3C(=O)Cc2cccc(C(F)(F)F)c2)c2c(N)ncnc21 (0.833333 µM) | 0.029 | 92% (inactive) |
| COc1ccc(C(=O)C2CCN(CC(=O)N(Cc3nc4c(c(=O)[nH]3)COCC4)CC3CC3)CC2)cc1 (10 µM) | 0.165 | 102% (inactive) |
| COc1ccc2nc3cc(Cl)ccc3c(Nc3cc(CN4CCCC4)c(O)c(CN4CCCC4)c3)c2n1 [pyronaridine] (0.833333 µM) | 0.282 | 100% (inactive) |
| Nc1ncnc(Nc2ccc(Cl)cc2)n1 [chlorazanil] (10 µM) | 0.133 | 106% (inactive) |
| CC(C)N(CCCNC(=O)Nc1ccc(C(C)(C)C)cc1)C[C@H]1O[C@@H](n2ccc3c(N)ncnc32)[C@H](O)[C@@H]1O (10 µM) | -0.157 | 108% (inactive) |
| COc1cccc(OC)c1-c1ccc(C[C@H](NC(=O)c2c(Cl)cccc2Cl)C(=O)O)cc1 (10 µM) | -0.141 | 102% (inactive) |
| OCC(CO)N[C@H]1C[C@](O)(CO)[C@@H](O)[C@H](O)[C@H]1O [voglibose] (10 µM) | -0.105 | 106% (inactive) |

| SMILES | morphology score [1] | SARS-CoV-2 infection rate [2] |
| --- | --- | --- |
| Cn1c(=O)c2c(ncn2C)n(C)c1=O [caffeine] (10 µM) | -0.174 | 113% (inactive) |
| NC(=O)OCCCc1ccccc1 [phenprobamate] (10 µM) | 0.0438 | 102% (inactive) |
| CO[C@H]1C[C@H](O[C@H]2CC[C@@]3(C)[C@H](CC[C@@H]4[C@@H]3CC[C@]3(C)[C@@H](C5=CC(=O)OC5)[C@@H](OC(C)=O)C[C@]43O)C2)O[C@@H](C)[C@@H]1O [oleandrin] (0.833333 µM) | -0.173 | 118% (inactive) |
| CC(=O)NCCC(=O)N[C@@H](Cc1c[nH]cn1)C(=O)O [N-acetylcarnosine] (10 µM) | -0.122 | 116% (inactive) |
| C[C@]12CCC(=O)C=C1CC[C@@H]1[C@@H]2CC[C@@]2(C)[C@H]1CC[C@]2(O)C(=O)CO [cortodoxone] (10 µM) | 0.0341 | 98% (inactive) |
| CC[C@H](C)[C@H](N)C1=N[C@H](C(=O)N[C@@H](CC(C)C)C(=O)N[C@H](CCC(=O)[O-])C(=O)N[C@H](C(=O)N[C@H]2CCCCNC(=O)[C@H](CC(N)=O)NC(=O)[C@@H](CC(=O)[O-])NC(=O)[C@H](Cc3cnc[nH]3)NC(=O)[C@@H](Cc3ccccc3)NC(=O)[C@H]([C@@H](C)CC)NC(=O)[C@@H](CCCN)NC2=O)[C@@H](C)CC)CS1.[Zn+2] [bacitracin-zinc] (10 µM) | -0.0221 | 108% (inactive) |
| Oc1cccc(O)c1 [resorcinol] (10 µM) | 0.0503 | 110% (inactive) |
| CN1Cc2c(N)cccc2C(c2ccccc2)C1 (configuration not stated) [nomifensine] (10 µM) | -0.106 | 109% (inactive) |
| [O-][S+](c1ccccc1)c1ccc2nnnn2n1 (configuration not stated) (0.833333 µM) | 0.19 | 85.5% (inactive) |
| COc1c(C)c2c(c(O)c1C/C=C(\C)CCC(=O)O)C(=O)OC2 [mycophenolic-acid] (10 µM) | -0.0923 | 114% (inactive) |
| Cn1cc(-c2ccc3nnc(Sc4ccc5ncccc5c4)n3n2)cn1 (10 µM) | 0.144 | 87% (inactive) |
| NS(=O)(=O)c1cc2c(cc1Cl)N=C(CSCc1ccccc1)NS2(=O)=O [benzthiazide] (10 µM) | -0.187 | 116% (inactive) |
| N[C@H]1C(O)O[C@H](CO)[C@@H](O)[C@@H]1O (mixture of isomers) [glucosamine] (10 µM) | -0.0432 | 105% (inactive) |
| C=CCN1C[C@H](C)N([C@H](c2ccc(C(=O)N(CC)CC)cc2)c2cccc(OC)c2)C[C@H]1C (10 µM) | -0.00563 | 106% (inactive) |
| Nc1nnc(-c2cccc(Cl)c2Cl)c(N)n1 [lamotrigine] (10 µM) | 0.0194 | 110% (inactive) |
| N#C/C(=C\c1ccc(O)c(O)c1)C(=O)NCc1ccccc1 (10 µM) | 0.214 | 98% (inactive) |
| OCCN(CCO)c1nc(N2CCCCC2)c2nc(N(CCO)CCO)nc(N3CCCCC3)c2n1 [dipyridamole] (10 µM) | 0.26 | 90.5% (inactive) |
| COc1ccc(C(=O)N2CCCC2=O)cc1 [aniracetam] (10 µM) | 0.0647 | 106% (inactive) |
| CS(=O)(=O)c1ccc(Oc2cc(F)cc(C#N)c2)c2c1[C@H](O)C(F)(F)C2 (10 µM) | 0.0223 | 99% (inactive) |

Reference: the supplement of paper PMC13380429
